Measurements from PubChem BioAssay (NCI).
This is part of a sample that, as a whole, favours compounds with a hit. Of some 83,000 tested, about 20% had one in any assay.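 Interpretation: 100, growth as untreated; towards 0, rising growth inhibition; 0, no net growth; 0 to -100, cell death. Compounds scoring below 10 were considered active.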 Active and inactive are the calls of the source.

Each compound was assayed on SF-539 CNS (assay: NCI-60 one-dose screen, 48 h (100 = growth as untreated, 0 = no growth, -100 = all killed)). Details: 10 µM unless noted.
`CCCCC1CCCC12NC(=O)NC2=O` (configuration not stated) was tested, and the growth was 113% (inactive). For `COc1ccc2c(c1)c(-c1nn3cc(-c4cccs4)nc3s1)cn2C`, the growth was 81.3% (inactive). `COc1ccc([C@H]2c3cc(OC)c(OC)cc3C=C(C=O)C2CO)cc1OC` (some centres not stated) was tested, and the growth was 38% (inactive). `C/C(=N/NC(N)=S)c1sc(Nc2cccc(Cl)c2)nc1C` was tested, and the growth was 83.7% (inactive). For `Cc1cccc2c3c(sc12)C(c1ccc(F)cc1)C(C#N)=C(N)O3` (configuration not stated), the growth was -15.3% (active). `COc1cc(C(=O)c2cnc(-c3cccc4[nH]ccc34)[nH]2)cc(OC)c1OC` was tested, and the growth was 1.12% (active). With `COc1ccc(C(=S)N2CCN(c3cccc(C)c3)CC2)cc1OC` the growth was 82.2% (inactive). For `CCOC(=O)/C(C#N)=C\Nc1ccc2ncnc(Nc3ccc(Cl)cc3Cl)c2c1`, the growth was 92.7% (inactive). `Cc1nn(-c2ccccc2)c(-n2ccnc2)c1/C=N/Nc1nc(-c2ccc(F)cc2)cs1` was tested, and the growth was 87.6% (inactive). `Cc1cc(=O)oc2cc(OC(=O)N3CCN(C)CC3)ccc12` was tested, and the growth was 96.3% (inactive). With `COc1cc(/C=C/c2c(C(C)=O)c(C)nc3ccccc23)cc(OC)c1OC` the growth was 7.46% (active). With `NS(=O)(=O)c1ccc(-n2nc(-c3ccc(Cl)cc3)c3ccccc3c2=O)cc1` the growth was 89.4% (inactive). For `COc1ccc(C(=O)C[C@]2(O)C(=O)Nc3c(Cl)ccc(Cl)c32)cc1`, the growth was -11.6% (active). With `O=c1[nH][n+](-c2ccc(Br)cc2)no1` the growth was 7.06% (active). In the case of `COc1cc2cc(Oc3ccc(NC(=O)Nc4ccc(Cl)c(Cl)c4)cc3)c(C)nc2cc1OCCN1CCOCC1`, the growth is reported as 93.6% (inactive). `C#C[C@]1(O)CC[C@H]2[C@@H]3CC=C4c5sc(Nc6ccccc6)nc5CC[C@]4(C)[C@H]3CC[C@@]21C` was tested, and the growth was -51.1% (active). For `CCCCCCCCCCCCCCCCCCOc1ccc(CC(=O)OCC[N+](C)(C)C)cc1`, the growth was 97.9% (inactive). With `Cc1ccc(-c2nc3c(c(-c4ccccc4)nn3-c3ccccc3)c(-c3ccc(O)cc3)c2C#N)cc1` the growth was 15.2% (inactive). With `CN(C)CCS(=O)(=O)Nc1cc(-c2ccc3ncc(C#N)c(Nc4ccc(F)c(Cl)c4)c3c2)cnc1Cl` the growth was -36.4% (active). For `O=C(Nc1ccc(I)cc1F)c1cc(I)ccc1O`, the growth was 9.88% (active). `C/C=C(\C)C(=O)N[C@H]1[C@@H](OC(C)=O)C[C@]2(C)C3CC[C@@]4(C)C(CC[C@@H]4C(C)N(C)C)C3CCC2[C@H]1O` (some centres not stated) was tested, and the growth was 37% (inactive). For `COc1ccc2[nH]c(-c3ccccc3)c(/C=C(\C#N)S(=O)(=O)c3ccccc3)c2c1`, the growth was 42.3% (inactive). In the case of `NCCNc1nc2ccccc2c2c(=O)c3cccc(F)c3sc12`, the growth is reported as 59.2% (inactive). With `Nc1nc2ccccc2c2c(=O)c3cc(F)ccc3sc12` the growth was 104% (inactive). For `O=C1CN(CCN2CC(=O)N(Cc3ccccc3)C(=O)C2)CC(=O)N1Cc1ccccc1`, the growth was 115% (inactive). For `COc1ccc(-c2[nH]c3ccc(OC)cc3c2/C=C(\C#N)S(=O)(=O)c2ccccc2)cc1`, the growth was -37.8% (active). With `CN1C(=O)N(C)C2Nn3c(s/c(=C\c4ccccc4)c3=O)=NC21` (configuration not stated) the growth was 100% (inactive). For `Nc1ccc(Sc2ccc([N+](=O)[O-])c3nonc23)cc1`, the growth was 91.9% (inactive). For `CS(=O)(=O)Nc1cc(-c2ccc3ncnc(Nc4cccc(Cl)c4F)c3c2)cnc1Cl`, the growth was 27.8% (inactive). `CCCCNC(=O)Oc1ccc(/C(=C(\C)c2ccc(Cl)cc2)c2ccc(OCCN3CCCCC3)cc2)cc1` was tested, and the growth was 71.7% (inactive). In the case of `CCCSc1nc2ccc(C)cc2cc1/C=[N+](\[O-])c1ccccc1`, the growth is reported as 1.38% (active). In the case of `C[C@H]1[C@H]2[C@H]3CC[C@@H]4[C@@]5(C)CC[C@H](O)C(C)(C)[C@@H]5CC[C@@]4(C)[C@]3(C)CC[C@]23CO[C@]1(C)[C@@H](C(=O)/C=C\c1cccnc1)C3`, the growth is reported as 77.8% (inactive). For `Cc1onc2c(-c3ccccc3)n[nH]c(=O)c12`, the growth was 93.8% (inactive). In the case of `COc1cc(/C=C/C(=O)/C=C/c2cc(OC)c3c(c2OC)OCO3)c(OC)c2c1OCO2`, the growth is reported as 29.4% (inactive). `O=C1/C(=C/c2ccccc2[N+](=O)[O-])Oc2ccc(O)c(O)c21` was tested, and the growth was 29% (inactive). In the case of `CC1=C(C)C(=O)C(Nc2cccc(C(=O)OC(C)(C)C)c2)=C(Br)C1=O`, the growth is reported as 94.7% (inactive). For `NS(=O)(=O)c1ccc(N=Nc2ccc(-c3nn4cc(-c5ccccc5)nc4s3)cc2)cc1`, the growth was 97.6% (inactive).
